From ChEMBL document CHEMBL3988442, “University of Dundee, Small-Polar-MMV Screening Library” (2021)
For part of these data: Entries with a potency or affinity are not part of this list.

Legend:
Set-up in all cases: scale not given: direction of the effect not stated beside the values
[1] = molecular target: Protein translocase subunit SecA (Escherichia coli (strain K12)) (UniProt P10408); assay: Assay to Identify E. coli SecA ATPase Inhibitors; type: functional; settings: 30 µM
[2] = molecular target: T1, Ubiquitin-activating enzyme e1, putative (Leishmania donovani (strain BPK282A1)) (UniProt E9BSI1); assay: Leishmania donovani Ubiquitin Activating Enzyme (LdE1); type: functional; settings: 30 µM
T1 sequence (whole entry): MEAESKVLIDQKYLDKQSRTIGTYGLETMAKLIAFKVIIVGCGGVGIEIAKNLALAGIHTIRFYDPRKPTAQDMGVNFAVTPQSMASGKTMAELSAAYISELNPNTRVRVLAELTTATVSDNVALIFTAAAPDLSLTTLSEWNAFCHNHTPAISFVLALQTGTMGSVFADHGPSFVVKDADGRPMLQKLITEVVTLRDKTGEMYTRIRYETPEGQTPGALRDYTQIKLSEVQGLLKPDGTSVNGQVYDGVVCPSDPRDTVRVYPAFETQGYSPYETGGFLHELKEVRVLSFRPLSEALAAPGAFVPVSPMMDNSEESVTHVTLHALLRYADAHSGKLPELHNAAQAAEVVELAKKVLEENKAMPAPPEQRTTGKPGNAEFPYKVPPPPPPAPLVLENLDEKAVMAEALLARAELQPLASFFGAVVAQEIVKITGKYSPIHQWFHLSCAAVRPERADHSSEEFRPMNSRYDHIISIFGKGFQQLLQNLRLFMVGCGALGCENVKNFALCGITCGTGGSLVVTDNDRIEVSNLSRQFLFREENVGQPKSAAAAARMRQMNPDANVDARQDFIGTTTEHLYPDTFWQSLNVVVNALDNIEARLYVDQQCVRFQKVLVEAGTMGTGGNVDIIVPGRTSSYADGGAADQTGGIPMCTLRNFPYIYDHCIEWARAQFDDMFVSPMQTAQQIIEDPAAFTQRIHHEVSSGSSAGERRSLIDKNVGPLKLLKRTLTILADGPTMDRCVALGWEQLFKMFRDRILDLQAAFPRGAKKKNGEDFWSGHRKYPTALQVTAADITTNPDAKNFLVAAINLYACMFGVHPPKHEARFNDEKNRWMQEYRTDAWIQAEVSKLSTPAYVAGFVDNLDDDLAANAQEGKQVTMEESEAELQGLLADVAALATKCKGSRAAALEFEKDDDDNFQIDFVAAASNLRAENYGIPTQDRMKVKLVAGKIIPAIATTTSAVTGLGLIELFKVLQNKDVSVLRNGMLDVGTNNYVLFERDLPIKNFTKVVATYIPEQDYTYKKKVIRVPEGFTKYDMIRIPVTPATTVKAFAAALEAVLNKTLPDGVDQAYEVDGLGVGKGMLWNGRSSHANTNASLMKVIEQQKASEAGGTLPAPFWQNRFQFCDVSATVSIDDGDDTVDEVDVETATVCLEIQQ

[3] = molecular target: AMP-activated protein kinase, AMPK (Homo sapiens) (UniProt P54646+O43741+P54619+Q9UGJ0+Q9Y478+Q13131+Q9UGI9); assay: AMP-dependent Kinase enzyme assay. An in vitro enzyme assay that detects ADP turnover that is directly proportional to AMPK activity. This uses naive AMPK that is activated during the assay with MK-8722; type: functional; settings: 30 µM
[4] = molecular target: Sialic acid-binding Ig-like lectin 9 (Homo sapiens) (UniProt Q9Y336); assay: Hs-Siglec9 ALPHAscreen SOP 20170721; settings: 10 µM
Trypanosoma cruzi = assay: Trypanosoma cruzi phosphomannomutase and mannose-1-phosphate guanylyltransferase assay; type: functional; settings: 10 µM
[5] = molecular target: T2, Arginase-2, mitochondrial (Homo sapiens) (UniProt P78540); assay: in vitro enzyme assay to detect the production of urea directly proportional to the activity of Arginase II; type: functional; settings: 33.3 µM; further: in the data most compounds retested in dose-response had high values
T2 sequence (whole entry): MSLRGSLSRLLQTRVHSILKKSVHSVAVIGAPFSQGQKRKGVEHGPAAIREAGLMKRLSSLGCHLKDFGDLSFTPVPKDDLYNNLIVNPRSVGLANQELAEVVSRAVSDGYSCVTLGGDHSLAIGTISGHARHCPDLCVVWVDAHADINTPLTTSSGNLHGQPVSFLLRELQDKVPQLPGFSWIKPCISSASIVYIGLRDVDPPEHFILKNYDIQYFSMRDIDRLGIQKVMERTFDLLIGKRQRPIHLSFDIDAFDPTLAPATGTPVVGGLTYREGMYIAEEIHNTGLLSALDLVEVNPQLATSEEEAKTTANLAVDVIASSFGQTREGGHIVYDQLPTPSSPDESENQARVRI

[6] = molecular target: T3, Proteasome subunit beta (Trypanosoma cruzi) (UniProt O96673); assay: Trypanosoma cruzi proteasome chymotrypsin-like activity (TcProtChymo) assay.; further: in the data most compounds retested in dose-response had high values; type: functional; settings: 9.37 µM
T3 sequence (whole entry): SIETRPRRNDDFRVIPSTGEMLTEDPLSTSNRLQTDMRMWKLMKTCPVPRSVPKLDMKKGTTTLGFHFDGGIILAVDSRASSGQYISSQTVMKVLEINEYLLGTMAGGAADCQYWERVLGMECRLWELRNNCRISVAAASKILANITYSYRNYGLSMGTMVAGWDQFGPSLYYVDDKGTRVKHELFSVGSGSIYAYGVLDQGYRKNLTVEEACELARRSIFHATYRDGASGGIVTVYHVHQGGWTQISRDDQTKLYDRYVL

Homo sapiens = organism: Homo sapiens; assay: To identify inhibition of the IFN signalling (Jak-Stat) pathway via expression of an eGFP reporter gene under the control of an IFN-stimulated response element (ISRE) containing MxA promoter.; type: functional; settings: 30 µM
[7] = molecular target: T4, Tyrosyl-tRNA synthetase, putative (Trypanosoma cruzi (strain CL Brener)) (UniProt Q4DSP6); assay: Trypanosoma cruzi tyrosyl tRNA synthetase (TcYRS) _High Tyrosine SOP; type: functional; settings: 30 µM; further: in the data most compounds retested in dose-response had high values
T4 sequence (whole entry): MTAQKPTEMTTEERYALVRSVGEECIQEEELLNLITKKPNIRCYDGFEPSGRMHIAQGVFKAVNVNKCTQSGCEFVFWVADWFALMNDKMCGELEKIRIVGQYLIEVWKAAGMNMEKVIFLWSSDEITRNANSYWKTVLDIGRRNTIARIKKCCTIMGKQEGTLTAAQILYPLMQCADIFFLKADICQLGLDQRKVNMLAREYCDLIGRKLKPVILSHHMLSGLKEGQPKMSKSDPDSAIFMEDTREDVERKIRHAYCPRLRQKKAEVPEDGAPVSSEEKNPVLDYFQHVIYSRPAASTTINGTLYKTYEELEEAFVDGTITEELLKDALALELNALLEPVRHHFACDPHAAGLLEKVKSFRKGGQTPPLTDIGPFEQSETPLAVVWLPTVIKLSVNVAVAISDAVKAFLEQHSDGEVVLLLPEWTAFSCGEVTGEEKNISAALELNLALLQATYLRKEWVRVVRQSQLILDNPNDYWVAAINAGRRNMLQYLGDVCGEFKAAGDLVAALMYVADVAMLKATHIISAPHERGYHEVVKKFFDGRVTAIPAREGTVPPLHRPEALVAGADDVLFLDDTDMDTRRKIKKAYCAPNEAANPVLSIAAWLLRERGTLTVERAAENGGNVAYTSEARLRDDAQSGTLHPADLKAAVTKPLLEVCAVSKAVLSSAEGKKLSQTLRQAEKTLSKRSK

[8] = molecular target: T4, Tyrosyl-tRNA synthetase, putative (Trypanosoma cruzi (strain CL Brener)); assay: Trypanosoma cruzi tyrosyl tRNA synthetase (TcYRS) SOP; type: functional; settings: 30 µM
[9] = molecular target: Chromo domain-containing protein 1 (Saccharomyces cerevisiae (strain ATCC 204508 / S288c) (Baker's yeast)) (UniProt P32657); assay: ScCHD-1 Enzyme Inhibition Assay; type: functional; settings: 30 µM; further: in the data most compounds retested in dose-response had high values
Chain of Chromo domain-containing protein 1 (Saccharomyces cerevisiae (strain ATCC 204508 / S288c) (Baker's yeast)) (P32657 whole entry, the tested form may be a part): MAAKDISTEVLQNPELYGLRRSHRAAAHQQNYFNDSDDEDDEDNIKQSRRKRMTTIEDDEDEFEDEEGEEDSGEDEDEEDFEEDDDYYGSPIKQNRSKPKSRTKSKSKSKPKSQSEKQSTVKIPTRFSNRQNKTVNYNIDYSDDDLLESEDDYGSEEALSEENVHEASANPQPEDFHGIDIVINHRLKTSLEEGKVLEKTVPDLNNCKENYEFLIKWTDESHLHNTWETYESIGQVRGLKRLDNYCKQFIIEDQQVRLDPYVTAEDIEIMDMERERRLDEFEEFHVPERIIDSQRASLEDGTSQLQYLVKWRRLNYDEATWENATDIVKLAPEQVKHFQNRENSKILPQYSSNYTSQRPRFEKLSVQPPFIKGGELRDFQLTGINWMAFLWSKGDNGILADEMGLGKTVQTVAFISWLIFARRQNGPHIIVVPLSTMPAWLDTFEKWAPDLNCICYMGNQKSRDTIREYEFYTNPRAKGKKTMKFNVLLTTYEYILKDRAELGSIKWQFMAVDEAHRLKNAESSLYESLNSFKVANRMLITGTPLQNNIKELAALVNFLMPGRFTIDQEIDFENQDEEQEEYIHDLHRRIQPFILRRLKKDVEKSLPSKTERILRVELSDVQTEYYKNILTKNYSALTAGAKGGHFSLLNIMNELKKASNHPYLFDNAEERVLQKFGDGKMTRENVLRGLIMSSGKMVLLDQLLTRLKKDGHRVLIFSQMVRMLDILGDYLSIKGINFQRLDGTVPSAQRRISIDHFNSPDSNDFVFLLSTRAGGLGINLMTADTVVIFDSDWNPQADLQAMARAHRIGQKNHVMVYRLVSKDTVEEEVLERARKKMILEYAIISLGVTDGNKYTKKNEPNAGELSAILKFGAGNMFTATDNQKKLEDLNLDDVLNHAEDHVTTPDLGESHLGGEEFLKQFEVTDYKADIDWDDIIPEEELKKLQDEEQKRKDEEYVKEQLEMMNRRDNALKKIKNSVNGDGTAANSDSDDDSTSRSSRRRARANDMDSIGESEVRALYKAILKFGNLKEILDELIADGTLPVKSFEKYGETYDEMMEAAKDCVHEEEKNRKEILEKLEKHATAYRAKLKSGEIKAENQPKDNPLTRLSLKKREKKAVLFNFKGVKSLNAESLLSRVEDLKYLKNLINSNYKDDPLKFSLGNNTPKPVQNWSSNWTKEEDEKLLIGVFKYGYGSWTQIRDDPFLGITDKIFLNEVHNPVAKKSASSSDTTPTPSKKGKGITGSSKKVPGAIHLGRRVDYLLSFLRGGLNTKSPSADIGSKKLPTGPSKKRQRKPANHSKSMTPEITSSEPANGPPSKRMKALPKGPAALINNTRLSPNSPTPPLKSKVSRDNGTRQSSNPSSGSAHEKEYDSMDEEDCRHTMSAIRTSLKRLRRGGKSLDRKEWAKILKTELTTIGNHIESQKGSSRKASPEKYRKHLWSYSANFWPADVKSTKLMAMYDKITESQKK

Chain of Sialic acid-binding Ig-like lectin 9 (Homo sapiens) (Q9Y336 whole entry): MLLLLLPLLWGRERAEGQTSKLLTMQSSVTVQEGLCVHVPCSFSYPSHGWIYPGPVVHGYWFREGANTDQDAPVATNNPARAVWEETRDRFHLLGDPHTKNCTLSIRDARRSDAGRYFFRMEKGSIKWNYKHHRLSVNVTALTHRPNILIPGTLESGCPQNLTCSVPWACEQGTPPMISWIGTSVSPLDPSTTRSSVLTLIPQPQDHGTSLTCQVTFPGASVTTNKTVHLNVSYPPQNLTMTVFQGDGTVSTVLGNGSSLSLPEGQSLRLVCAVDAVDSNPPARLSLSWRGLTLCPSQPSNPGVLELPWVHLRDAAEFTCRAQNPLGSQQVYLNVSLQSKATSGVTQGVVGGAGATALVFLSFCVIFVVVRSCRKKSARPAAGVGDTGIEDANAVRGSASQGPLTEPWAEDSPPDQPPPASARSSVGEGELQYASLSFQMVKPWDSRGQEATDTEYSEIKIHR
Chain of Protein translocase subunit SecA (Escherichia coli (strain K12)) (P10408 whole entry): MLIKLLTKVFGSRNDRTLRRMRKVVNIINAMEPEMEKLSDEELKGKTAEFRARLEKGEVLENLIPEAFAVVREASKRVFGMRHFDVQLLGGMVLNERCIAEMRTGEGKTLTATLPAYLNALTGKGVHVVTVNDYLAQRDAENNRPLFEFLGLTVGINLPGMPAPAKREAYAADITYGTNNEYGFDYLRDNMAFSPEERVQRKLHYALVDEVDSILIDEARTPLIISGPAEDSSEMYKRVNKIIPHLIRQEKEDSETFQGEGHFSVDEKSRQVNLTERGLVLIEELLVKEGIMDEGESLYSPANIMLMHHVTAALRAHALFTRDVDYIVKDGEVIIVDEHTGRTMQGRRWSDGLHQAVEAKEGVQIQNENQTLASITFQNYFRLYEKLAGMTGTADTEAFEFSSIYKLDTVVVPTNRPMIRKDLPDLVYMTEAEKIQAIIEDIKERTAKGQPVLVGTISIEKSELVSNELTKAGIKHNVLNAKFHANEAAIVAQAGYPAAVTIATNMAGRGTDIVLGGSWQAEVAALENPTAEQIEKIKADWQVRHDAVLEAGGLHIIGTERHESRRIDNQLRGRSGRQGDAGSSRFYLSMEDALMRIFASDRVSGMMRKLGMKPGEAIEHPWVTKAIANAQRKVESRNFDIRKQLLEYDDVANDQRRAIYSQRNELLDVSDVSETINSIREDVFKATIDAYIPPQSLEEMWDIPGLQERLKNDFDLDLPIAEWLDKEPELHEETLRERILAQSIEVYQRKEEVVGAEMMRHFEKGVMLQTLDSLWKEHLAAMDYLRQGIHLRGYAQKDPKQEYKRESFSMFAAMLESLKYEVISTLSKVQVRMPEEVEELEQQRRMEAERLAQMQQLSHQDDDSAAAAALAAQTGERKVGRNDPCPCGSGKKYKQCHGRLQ

Row | Compound | Percent Effect [1] [%] | Percent Effect [2] [%] | Percent Effect [3] [%] | Percent Effect [4] [%] | Percent Effect (Trypanosoma cruzi) [%] | Percent Effect [5] [%] | Percent Effect [6] [%] | Percent Effect (Homo sapiens) [%] | Percent Effect [7] [%] | Percent Effect [8] [%] | Percent Effect [9] [%]
1 | CCn1c(N)nc2cc(C(=O)NCCc3ccccc3C)cnc21 | -2.81 | 13.7 | 9.51 | 3.5 | 5.09 | 15 | 22.7 | 20.2 | 5.38 | 17.5 | -12.1
2 | Cc1nnc(NC(=O)NCc2cc(F)cc(F)c2)s1 | -1.16 | 21.1 | -3.09 | -15.6 | -9.43 | 5.75 | 10.7 | 13.5 | 4.43 | 13.6 | -3.4
3 | Cc1cnc2n(c1=O)CC(C(=O)Nc1cccc3cccnc13)CS2 (stereo unspecified) | -3.5 | -2.74 | -76.9 | -1.76 | 5.88 | 0.455 | 8.87 | 5.24 | 1.07 | 0 | -2.86
4 | Cc1cc(S(=O)(=O)NCc2cccc(C(=O)N3CCCC3)c2)c(C)s1 | -4.9 | 13 | -3.16 | -6.78 | 4.21 | -1.9 | 10.1 | 15.2 | 5.71 | 21.2 | -17.7
5 | CCNC(=O)Nc1ccc2c(ccn2CC(=O)N(CC)CC)c1 | -2.78 | 18.4 | -2.69 | 1.44 | -0.188 | -4.6 | 12.5 | 19.9 | 9.31 | 17.1 | -6.24
6 | CCOc1ccccc1Nc1nc2c(C)nn(C)c2c(=O)n1C | -4.55 | 20.8 | 1.12 | 10.9 | 3.64 | 6.9 | 10.7 | -5.39 | 8.6 | 18.5 | -6.44
7 | CC(C)c1nn(C)c(Cl)c1CNC1CCOc2ccccc21 (stereo unspecified) | -3.65 | 8.11 | -0.168 | 9.16 | 2.32 | 0.185 | -1.79 | 31.4 | 8.91 | 23.2 | -2.97
8 | c1ncn(CC2CCCCN2Cc2csc(C3CCCC3)n2)n1 (stereo unspecified) | -2.71 | -5.2 | -0.0278 | 1.89 | 9.55 | -1.42 | 6.93 | 11.4 | 10.7 | 19.5 | 66.7
9 | COCCN(C)C[C@@H]1CN(C(=O)c2cccc(C(F)(F)F)c2)C[C@@H]1CO | -0.782 | 2.7 | 1.75 | 21.1 | 5.79 | 10 | 13.4 | -3.37 | 2.65 | 14.6 | -4.78
10 | NC(=O)CCOc1nc(-c2ccccc2Cl)no1 | -6.94 | 2.74 | -11.9 | 31.6 | 8.23 | -1.82 | 8.87 | -2.22 | 4.3 | 15 | -6.33
11 | Cc1cc(-c2cnc(N3CCNC(=O)C3)nc2-c2ccc(C)o2)on1 | -8.2 | 21.3 | 3.79 | 11.1 | 1.38 | -6.76 | 11.4 | 29.2 | 5.32 | 11.5 | -16.5
12 | Cc1cc(C)cc(C2(C(=O)N3CCCC(n4cncn4)C3)CC2)c1 (stereo unspecified) | -0.118 | 16.2 | 3.34 | -6.31 | -3.44 | 2.4 | 7.36 | 12.7 | 6.93 | 18.3 | -6.26
13 | CC(C)c1n[nH]c(C2CN(Cc3nnc(C4CC4)o3)CCO2)n1 (stereo unspecified) | -2.46 | 0 | 9.78 | -2.59 | -3.87 | -8.37 | 6.47 | 27.6 | -5.42 | -11.4 | -1.54
14 | COc1ccc(CN(C)CC2(O)CCN(C(=O)c3cccn3C)C2)cc1 (stereo unspecified) | -9.44 | -1.35 | 5.12 | 2.88 | -1.78 | -7.19 | -1.87 | 11.8 | -2.15 | -3.9 | -10.2
15 | Cn1cc(NS(=O)(=O)c2ccc(OC(F)(F)F)cc2)ccc1=O | -4.62 | 7.59 | -136 | -4.96 | -9.73 | -1.9 | 0.246 | 62.5 | 0.493 | 8.86 | -4.48
16 | CC[C@H](C)[C@H](NC(=O)c1ccccc1-n1cnnn1)C(=O)OC | -2.24 | -4 | 6.42 | -4.83 | -14.2 | -9.33 | 1.85 | -2.35 | -1.06 | -12.8 | 1.23
17 | Cc1cnn(CCNCc2csc(-c3ccc4c(c3)OCO4)n2)c1 | -4.64 | -13.2 | -1.92 | -4.07 | -5.83 | 2.68 | 11.2 | 24 | 1.47 | 4.88 | 18
18 | CC(=O)N1CCCN(C(=O)c2ccn(-c3cccc(Cl)c3)n2)CC1 | -2.55 | 15.6 | -0.208 | -4.72 | -4.31 | -1.42 | 12.8 | 10.3 | 5.83 | 14.6 | -6
19 | O=C(NCCCN1CCCC1)c1n[nH]c(=O)c2ccccc12 | -2.88 | 20.8 | 0.621 | -1.51 | -10.7 | 2.13 | 5.74 | 11.3 | 6.8 | 12.2 | -6.65
20 | Fc1ccc(CN2CCO[C@H]3[C@H](OCCN4CCCC4)CC[C@@H]32)cc1 | 7.01 | 10.7 | 5.78 | 7.14 | -4.05 | -51.1 | 12.8 | -9.42 | 5.21 | 12.5 | -3.68
21 | CC(C)N(C)Cc1cn2c(n1)CN(Cc1ccsc1)CC2 | 5.48 | 11 | 1.28 | 6.24 | -5.56 | -3.19 | 9.33 | 18.4 | 7.29 | 8.64 | 2.73
